Assay results: PubChem BioAssay (Tox21)
Where “and” joins values, the source holds several entries; their conditions need not be identical. Identical values can stand only once. Results filed as inconclusive are left out. Calls of active or inactive are those of the source. Unless noted, calls follow the shape of the dose curve; as a rule, active = well fitted curve in the direction sought with a large enough effect in the repeat runs; inconclusive = weak or mixed curves; inactive = no such curve, though single readings can be large; an effect the other way counts as inactive or inconclusive.

Experiments:
[1] = molecular target: Luciferin 4-monooxygenase (Photinus pyralis) (UniProt P08659); assay: qHTS assay to identify small molecule inhibitors of firefly luciferase (AID 1224835); also: % is scaled to controls: 0 for no effect and ±100 for the full control effect; nearly all actives have a fitted effect of over 25% in size
Method in brief: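 Quantitative HTS format; KM concentrations of both substrates. Purified P. pyralis FLuc activity quantified from luminescence images.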

[2] = molecular target: Nuclear receptor subfamily 1 group I member 3 (Homo sapiens) (UniProt Q14994); assay: qHTS assay to identify small molecule antagonists of the constitutive androstane receptor (CAR) signaling pathway (AID 1224838); also: potency is read from the fitted curve at half-maximal effect; nearly all actives have a fitted effect of over 40% in size
Method in brief: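 Cell line: HepG2 double-stable for hCAR and CYP2B6-2.2kb reporter. Agonist: CITCO, 50 nM final. Compounds: 15 concentrations, 24 h, 37 C. Detection: ONE-Glo luminescence.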

[3] = molecular target: Nuclear receptor subfamily 1 group I member 3 (Homo sapiens) (UniProt Q14994); assay: qHTS assay to identify small molecule agonists of the constitutive androstane receptor (CAR) signaling pathway (AID 1224839);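 also: HepG2 cells stably carrying human CAR and a CYP2B6 luciferase reporter; % is scaled to controls: 0 for no effect and ±100 for the full control effect; nearly all actives have a fitted effect of over 15% in size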
Method in brief: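 HepG2 cells stably expressing hCAR and a CYP2B6-2.2kb luciferase reporter were treated with compounds at 15 concentrations plus 0.75 uM PK11195 (final) for 24 h at 37 C; luminescence was read after ONE-Glo addition.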

[4] = qHTS assay to identify small molecule antagonists of the estrogen related receptor signaling pathway with the pleiotropic PPARgamma coactivator (PGC) from Tox21 10K library - cell viability counter screen (AID 1224840; active = well fitted cell-killing curve with a large enough effect in the repeat runs, not every such curve was filed as active; also: nearly all actives have a fitted effect of over 40% in size; also: potency is read from the fitted curve at half-maximal effect)
Method in brief: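 Following seeding of 2,000 PGC/ERR cells/well and 6 hours' incubation, test compounds were delivered in DMSO. The plates then sat 17.5 hours at 37 C before a fluorogenic live-cell protease reagent (CellTiter-Fluor) was read after 30 min.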

[5] = qHTS assay to identify small molecule agonists of the estrogen related receptor signaling pathway with the pleiotropic PPARgamma coactivator (PGC) from Tox21 10K library (AID 1224842); also: % is scaled to controls: 0 for no effect and ±100 for the full control effect; nearly all actives have a fitted effect of over 15% in size
Method in brief: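 PGC/ERR reporter cells (NTP line) were seeded 2,000 per well, rested 6 h at 37 C/5% CO2, then pin-dosed with compounds in DMSO for 18 h at 37 C; luciferase read by One-Glo luminescence after 30 min at room temperature.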

[6] = qHTS assay to identify small molecule agonists of the hypoxia (HIF-1) signaling pathway - cell viability counter screen (AID 1224844; calls by dose curve; also: nearly all actives have a fitted effect of over 50% in size; also: potency is read from the fitted curve at half-maximal effect)
Method in brief: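 Cells (HRE-bla ME-180, 2,000 per well) sat 5 hrs at 37C, got compound for 17 hrs, were read for CCF4-AM FRET, and were finally lysed with CellTiter-Glo for a 30 min room-temperature luminescence read.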

[7] = qHTS assay to identify small molecule agonists of H2AX - cell viability counter screen (AID 1224847; calls by dose curve; also: nearly all actives have a fitted effect of over 30% in size; also: potency is read from the fitted curve at half-maximal effect)
Method in brief: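 Wild-type CHO-K1 cells (10% FBS medium) were plated overnight at 37C, exposed to compounds at 15 concentrations for 3 hr at 37C (0.76% DMSO final), and viability was read as CellTiter-Glo luminescence after 30 min at room temperature.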

[8] = qHTS assay to identify small molecule antagonists of the estrogen related receptor (ERR) signaling pathway from Tox21 library (AID 1224848); also: nearly all actives have a fitted effect of over 50% in size; also: potency is read from the fitted curve at half-maximal effect
Method in brief: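 Cells: ERR line, 2,000/well; 6 h preincubation 37 C/5% CO2. Cpd in DMSO via pin tool; 18 h, 37 C. ONE-Glo, 30 min RT, luminescence.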

[9] = qHTS assay to identify small molecule agonists of the estrogen related receptor (ERR) signaling pathway from Tox21 library (AID 1224849; calls by dose curve; also: % is scaled to controls: 0 for no effect and ±100 for the full control effect; nearly all actives have a fitted effect of over 15% in size); conditions: ERR reporter cell line, ONE-Glo luciferase, 18 h; at 92.4 µM (top of the series) unless noted
Method in brief: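 Screening used an NTP-provided ERR luciferase cell line. Compounds in DMSO were added 6 h after seeding and left 18 h at 37 C before a 30 min ONE-Glo step and luminescence reading.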

[10] = qHTS RealTime-Glo MT Cell Viability Assay in HepG2 cells - 24 hour (AID 1224867); also: nearly all actives have a fitted effect of over 50% in size; also: potency is read from the fitted curve at half-maximal effect
Method in brief: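 HepG2 cells (600/well) were dispensed with RealTime-Glo reagents, incubated 5 h at 37 °C, then treated with compounds in DMSO for up to 40 h. Nonlytic NanoLuc luminescence reflecting viable cells was read at each stated time point.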

[11] = qHTS RealTime-Glo MT Cell Viability Assay in HEK293 cells - 32 hour (AID 1224868); also: nearly all actives have a fitted effect of over 50% in size; also: potency is read from the fitted curve at half-maximal effect
Method in brief: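 HEK293 cells seeded with NanoLuc/prosubstrate reagent, rested 5 h at 37 C, then dosed and kept at 37 C up to 40 h. Nonlytic real-time luminescence from viable cells read at 0, 8, 16, 24, 32 and 40 h.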

[12] = A CellTox Green Cytotoxicity Assay to monitor cytotoxicity in HEK293 cells - 0 hour (AID 1224869); also: nearly all actives have a fitted effect of over 50% in size; also: potency is read from the fitted curve at half-maximal effect; as to Cytotoxicity: % is scaled to controls: 0 for no effect and ±100 for the full control effect
Method in brief: (§1)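 Fluorescence intensity, read at 0, 8, 16, 24, 32 and 40 h of compound treatment, reflected dye binding to DNA of dead HEK293 cells; compounds (23 nL, DMSO) were added 5 h after plating cells with reagent.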

[13] = qHTS RealTime-Glo MT Cell Viability Assay in HepG2 cells - 40 hour (AID 1224870); also: nearly all actives have a fitted effect of over 50% in size; also: potency is read from the fitted curve at half-maximal effect
Method in brief: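 HepG2 cells mixed with RealTime-Glo MT reagents (NanoLuc plus cell-permeant prosubstrate) were seeded at 600 cells/well, incubated 5 h at 37 C/5% CO2, then pinned with compounds in DMSO; nonlytic luminescence tracked viability during 40 h treatment.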

[14] = A CellTox Green Cytotoxicity Assay to monitor cytotoxicity in HEK293 cells - 40 hour (AID 1224871); also: nearly all actives have a fitted effect of over 45% in size; also: potency is read from the fitted curve at half-maximal effect
Method in brief: as §1

[15] = qHTS assay to identify small molecule antagonists of the constitutive androstane receptor (CAR) signaling pathway - cell viability counter screen (AID 1224837); also: nearly all actives have a fitted effect of over 45% in size; also: potency is read from the fitted curve at half-maximal effect
Method in brief: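 Counter screen run in HepG2-CYP2B6-hCAR cells: 4 hr settle, compound titration (15 concentrations) with 50 nM CITCO, 23 hr at 37 C/5% CO2, CellTiter-Fluor fluorescence.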

[16] = molecular target: Thyrotropin receptor (Homo sapiens) (UniProt P16473); assay: qHTS assay to identify small molecule agonists of the thyroid stimulating hormone receptor (TSHR) signaling pathway (AID 1224843; calls by dose curve; also: nearly all actives have a fitted effect of over 45% in size; also: potency is read from the fitted curve at half-maximal effect; as to activation: % is scaled to controls: 0 for no effect and ±100 for the full control effect)
Method in brief: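 TSHR-expressing HEK293 cells (800 per well) were exposed to compounds for 30 min at room temperature. cAMP was then detected by HTRF competition with cAMP-d2 and anti-cAMP cryptate, read after 1 h at room temperature. Fifteen concentrations, triplicate.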

[17] = qHTS assay to identify small molecule agonists of H2AX (AID 1224845; active = well fitted activation curve with a large enough effect in the signal ratio in the repeat runs, not every such curve was filed as active; the % refers to the signal ratio; also: % is scaled to controls: 0 for no effect and ±100 for the full control effect)
Method in brief: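 Wild-type CHO-K1 cells plated overnight, then exposed 3 hr at 37C to compounds at 15 concentrations (0.76% DMSO). Lysed, then HTRF anti-pH2AX(S139)-cryptate/anti-H2AX-d2 detection after 24 hr at room temperature; emissions 665 and 620 nm.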

[18] = qHTS assay to identify small molecule agonists of the hypoxia (HIF-1) signaling pathway (AID 1224846; active = well fitted activation curve with a large enough effect in the signal ratio in the repeat runs, not every such curve was filed as active; the % refers to the signal ratio; also: % is scaled to controls: 0 for no effect and ±100 for the full control effect)
Method in brief: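 A low-serum medium (0.5% dialyzed FBS) holding 2,000 HRE-bla ME-180 cells per well is preincubated for 5 hrs, dosed with compounds by pintool, and kept a further 17 hrs at 37C, 5% CO2 before CCF4-AM FRET detection of beta-lactamase.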

[19] = qHTS assay to identify small molecule antagonists of the estrogen related receptor signaling pathway with the pleiotropic PPARgamma coactivator (PGC) from Tox21 10K library (AID 1224841; call rule not given here; also: potency is read from the fitted curve at half-maximal effect)
Method in brief: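 qHTS antagonist format: PGC/ERR cells, 2k/well, compound in DMSO by pin transfer after 6 h attachment, 18 h treatment at 37 C, One-Glo luminescence read at 30 min.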

Sequence of Luciferin 4-monooxygenase (Photinus pyralis) (P08659 whole entry, looked up): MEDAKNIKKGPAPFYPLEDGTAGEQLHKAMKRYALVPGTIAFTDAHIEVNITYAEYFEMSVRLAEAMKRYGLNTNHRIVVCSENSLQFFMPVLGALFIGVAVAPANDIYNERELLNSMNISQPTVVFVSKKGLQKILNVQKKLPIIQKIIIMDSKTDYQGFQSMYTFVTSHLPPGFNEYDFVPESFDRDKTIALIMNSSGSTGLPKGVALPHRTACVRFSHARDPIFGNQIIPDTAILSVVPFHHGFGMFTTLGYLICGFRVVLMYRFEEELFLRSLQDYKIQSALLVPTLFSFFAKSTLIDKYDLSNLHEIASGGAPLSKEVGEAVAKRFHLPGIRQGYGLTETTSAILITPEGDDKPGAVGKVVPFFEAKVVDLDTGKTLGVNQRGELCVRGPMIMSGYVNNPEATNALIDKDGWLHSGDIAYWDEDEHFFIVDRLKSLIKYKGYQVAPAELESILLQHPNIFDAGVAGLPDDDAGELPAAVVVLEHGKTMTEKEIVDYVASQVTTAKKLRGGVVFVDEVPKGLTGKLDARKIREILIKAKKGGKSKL
Sequence of Thyrotropin receptor (Homo sapiens) (P16473 whole entry, looked up): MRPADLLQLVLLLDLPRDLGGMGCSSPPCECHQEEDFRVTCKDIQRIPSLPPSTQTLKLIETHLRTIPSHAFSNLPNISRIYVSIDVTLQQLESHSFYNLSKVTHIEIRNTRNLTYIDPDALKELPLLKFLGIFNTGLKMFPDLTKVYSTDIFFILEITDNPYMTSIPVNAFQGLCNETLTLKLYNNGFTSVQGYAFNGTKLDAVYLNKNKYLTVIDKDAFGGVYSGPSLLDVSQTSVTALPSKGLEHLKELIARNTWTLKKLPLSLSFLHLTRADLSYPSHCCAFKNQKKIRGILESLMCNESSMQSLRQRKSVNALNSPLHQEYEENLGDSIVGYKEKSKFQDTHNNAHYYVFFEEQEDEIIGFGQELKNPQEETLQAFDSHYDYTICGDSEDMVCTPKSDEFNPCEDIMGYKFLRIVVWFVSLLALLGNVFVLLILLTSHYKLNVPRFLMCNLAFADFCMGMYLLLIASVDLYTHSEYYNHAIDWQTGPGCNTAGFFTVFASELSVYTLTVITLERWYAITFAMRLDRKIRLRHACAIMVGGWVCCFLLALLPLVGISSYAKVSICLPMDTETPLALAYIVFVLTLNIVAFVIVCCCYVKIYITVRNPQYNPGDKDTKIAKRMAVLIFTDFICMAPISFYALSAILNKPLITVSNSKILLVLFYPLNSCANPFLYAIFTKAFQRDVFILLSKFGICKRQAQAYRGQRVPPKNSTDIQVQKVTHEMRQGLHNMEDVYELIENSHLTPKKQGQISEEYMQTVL
Sequence of Nuclear receptor subfamily 1 group I member 3 (Homo sapiens) (Q14994 whole entry, looked up): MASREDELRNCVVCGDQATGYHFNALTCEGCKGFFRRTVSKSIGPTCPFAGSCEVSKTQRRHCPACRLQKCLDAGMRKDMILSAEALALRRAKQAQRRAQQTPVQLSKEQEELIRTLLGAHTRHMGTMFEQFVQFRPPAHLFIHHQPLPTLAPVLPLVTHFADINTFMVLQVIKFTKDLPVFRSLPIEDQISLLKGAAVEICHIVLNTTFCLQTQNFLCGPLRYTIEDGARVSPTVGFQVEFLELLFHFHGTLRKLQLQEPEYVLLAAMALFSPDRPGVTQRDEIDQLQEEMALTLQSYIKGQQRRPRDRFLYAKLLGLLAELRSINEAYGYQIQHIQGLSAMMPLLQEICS

CCN=c1cc2oc3cc(NCC)c(C)cc3c(-c3ccccc3C(=O)OCC)c-2cc1C
inactive: Potency [1] | Potency [3] | Potency [4] | Potency [5] | activity change, positive = activation [9] -79.8% and -73.2%
active: Potency [2] 54.3 µM and 54.5 µM | Potency [6] 38.9 µM | Potency [7] 7.1 µM and 31.8 µM | Potency [8] 108 nM and 122 nM | Potency [10] 43.5 µM and 24.5 µM | Potency [11] 1.09 µM and 1.38 µM | Potency [12] 6.89 µM and 6.92 µM | Potency [13] 43.5 µM and 21.9 µM | Potency [14] 7.73 µM and 12.3 µM

CO[Si](CCCNCCNCCN)(OC)OC
inactive: Potency [1] | Potency [15] | Potency [3] | Potency [4] | Potency [5] | Potency [16] | Potency [17] | outcome [18] | Potency [7] | Potency [8] | activity change, positive = activation [9] 2.38% | Potency [10] | Potency [11] | Potency [13] | Potency [14]

CC(=O)OC(OC(C)=O)c1ccc([N+](=O)[O-])o1
inactive: Potency [1] | Potency [3] | Potency [5] | activity change, positive = activation [9] -81.4%
active: Potency [15] 62.2 µM | Potency [2] 55.4 µM | Potency [16] 27.8 µM | Potency [11] 44.4 µM | Potency [14] 49.8 µM

O=C1NC2CCCCN2C12CCN(CCCN1c3ccccc3CCc3ccc(Cl)cc31)CC2 (configuration not stated)
inactive: Potency [1] | Potency [3] | Potency [5] | Potency [6] | outcome [18] | activity change, positive = activation [9] -64.1% [at 42.5 µM] | Potency [12]
active: Potency [19] 10.6 µM | Potency [8] 23.7 µM | Potency [10] 23.9 µM | Potency [11] 9.52 µM | Potency [13] 23.9 µM | Potency [14] 21.3 µM

C=CC(=C)CCC=C(C)C
inactive: Potency [1] | Potency [3] | Potency [4] | Potency [6] | outcome [18] | Potency [10] | Potency [11] | Potency [12] | Potency [13] | Potency [14]
active: Potency [2] 61.1 µM

NC1(c2ccc(-c3nc4ccn5c(=O)[nH]nc5c4cc3-c3ccccc3)cc2)CCC1
active: Potency [2] 11.9 µM | Potency [4] 15 µM | Potency [19] 3.35 µM | Potency [8] 3.35 µM | Potency [10] 23.9 µM | Potency [11] 1.9 µM | Potency [14] 26.8 µM
inactive: Potency [1] | Potency [3] | Potency [16] | activity change, positive = activation [9] -52.3% [at 42.5 µM]

Cc1cc2c(C(C)C)c(O)c(O)c(C=O)c2c(O)c1-c1c(C)cc2c(C(C)C)c(O)c(O)c(C=O)c2c1O
inactive: Potency [1] | Potency [3] | Potency [5] | Potency [16] | activity change, positive = activation [9] -47.3% [at 42.5 µM] | Potency [12]
active: Potency [19] 11.9 µM | Potency [8] 7.5 µM | Potency [10] 21.3 µM | Potency [11] 12 µM | Potency [13] 26.8 µM | Potency [14] 19 µM

C=CC(=O)OCC(O)COc1ccccc1 (configuration not stated)
inactive: Potency [1] | Potency [3] | Potency [11] | Potency [12] | Potency [13]
active: Potency [6] 38.9 µM

CCc1c(C(=O)O)c(=O)cnn1-c1ccc(Cl)cc1
inactive: Potency [1] | Potency [15] | Potency [4] | Potency [19] | Potency [16] | Potency [6] | Potency [17] | outcome [18] | Potency [7] | Potency [8] | activity change, positive = activation [9] 3.84% | Potency [10] | Potency [11] | Potency [12] | Potency [13] | Potency [14]
